We go through 36 compounds from PubChem BioAssay.

This test relates to Human papillomavirus type 1a E7 protein (residues 1-88). Nature of the test: HPV1a E7 small-molecule binders, primary screen, biochemical, small-molecule microarray, residues 1-88, 635 nm (AID 1129). The note with it: small-molecule microarray binding, fluorescence 635 nm; higher = more signal.
Turning to `C=CCC(OC(C)=O)[C@@H]1[C@@H](N(Cc2cccc3ccccc23)C(=O)c2cccc3ccccc23)c2cc(OCCCO)ccc2N1C(=O)c1ccc2ccccc2n1` (stereo partly specified), the composite z-score was -0.0829.

Consider `COc1ccc(C(O)C2C=CC3C(=O)NC(=O)C3N2Nc2ccccn2)cc1OCc1ccccc1` (stereo unspecified), for which the composite z-score worked out at 0.502.

As to `CCCN1C(=O)[C@@]2(CCC(=O)OC(C)(C)C)N=C(c3ccc(OCCCO)cc3)O[C@H]2c2ccccc21`, the composite z-score is 0.999.

The compound `COc1cccc(C(=O)O[C@H]2CC[C@]3(C)C4=C(CCC3C2(C)C)[C@]2(C)CC[C@H]([C@H](C)CCCC(C)C)[C@@]2(C)CC4)c1` (stereo partly specified) registered a composite z-score of 0.386.

`COc1cc2c(cc1OC)CN(C(=O)[C@@H]1[C@H]3C(=O)O[C@H](c4ccccc4)[C@H](c4ccccc4)N3[C@H](c3ccccc3OCCO)[C@@]13C(=O)Nc1ccc(C#CCNC(N)=O)cc13)CC2` registered a composite z-score of 0.923.

Regarding `CN(C)CCCCNC(=O)[C@H]1C[C@H]2C(=O)N[C@@H](Cc3ccccc3)C(=O)N2[C@H]1c1ccc(O)cc1`, the composite z-score amounted to 1.16.

`COc1ccc(CCN2C(=O)[C@@]3(Cc4ccccc42)c2ccccc2C(=O)N(Cc2ccccc2Cl)[C@H]3c2ccc(CO)cc2)cc1` yielded a composite z-score of -1.3.

Compound `CCCCCCCCCCC(O)C1C=CC2C(=O)N(Cc3ccccc3)C(=O)C2N1n1cnnc1` (stereo unspecified) had a composite z-score of 0.812.

In turn, `COCCOC(=O)N1C(=O)[C@@]2(c3cc(C#CCC(C(=O)OC)C(=O)OC)ccc31)[C@H](C(=O)N1CCN(c3ncccn3)CC1)[C@H]1C(=O)O[C@H](c3ccccc3)[C@H](c3ccccc3)N1[C@@H]2c1ccc(OCCO)cc1` yielded a composite z-score of 1.19.

Compound `C=C(COC)C(=O)CC[C@@H](OC(=O)c1cccnc1)c1ccc(CO)o1` registered a composite z-score of 0.0982.

In the case of `C=C[C@@H](COC(C)=O)N(Cc1ccc([N+](=O)[O-])cc1)S(=O)(=O)c1ccc(Br)cc1`, the composite z-score was 1.17.

Take `O=C1O[C@@H](c2ccccc2)[C@@H](c2ccccc2)N2[C@@H](c3ccc(O)cc3)[C@]3(C(=O)Nc4ccc(C#CC5(O)CCCCCC5)cc43)[C@@H](C(=O)N3CCCCCCC3)[C@H]12`: the composite z-score was 1.26.

On to `COC(=O)C[C@@H]1C[C@H](C)[C@]2(O1)C(=O)N(Cc1ccccc1)c1ccc(NC(C)=O)cc12`, for which the composite z-score was determined as 0.453.

As to `CC(C)(C)N1CC=CC23O[C@@H]4C=CCOC(=O)[C@@H]4[C@H]2C(=O)N(CCCCCO)[C@@H]3C1=O` (stereo partly specified), the composite z-score was -1.45.

`C=CCN1C(=O)[C@]2(O[C@H](CCO)[C@@H]([Si](C)(C)c3ccc(OC)cc3)[C@@H]2C)c2cc(NC(=O)[C@H](C)O)ccc21` had a composite z-score of 1.22.

Turning to `C=CC(=C)C1=CCO[C@@H]1[C@H]1CCCN1S(=O)(=O)c1ccccc1[N+](=O)[O-]`, the composite z-score came out at 0.25.

`COc1ccc(NN2C(C(O)c3ccc(OC)c(OCc4ccccc4)c3)C=CC3C(=O)N(C4CCCCC4)C(=O)C32)cc1` (stereo unspecified) registered a composite z-score of 1.21.

In turn, `[N-]=[N+]=NCc1ccccc1[C@@H]1OC(c2ccc(OCCCO)cc2)=N[C@]1(Cc1ccccc1)C(=O)N1CCCCC1` came in with a composite z-score of 1.2.

The compound `CC(C)(C)N1CC=CC23O[C@@H]4/C=C\CCCOC(=O)C4[C@H]2C(=O)N(CCO)[C@@H]3C1=O` (stereo partly specified) yielded a composite z-score of 0.193.

In the case of `O=C1O[C@H](c2ccccc2)[C@H](c2ccccc2)N2[C@H]1[C@@H](C(=O)O)[C@]1(C(=O)Nc3ccc(C#CC4=CCCCC4)cc31)[C@H]2c1ccc(OCCO)cc1`, the composite z-score was determined as 1.24.

`COC(=O)C[C@H]1O[C@]2(C(=O)N(Cc3ccccc3)c3ccc(NC(C)=O)cc32)[C@@H](C)[C@@H]1[Si](C)(C)c1ccc(OC)cc1` registered a composite z-score of 0.822.

For the compound `CC(C)CNC(=O)[C@@H]1c2ccccc2C(=O)N(Cc2cc(C(F)(F)F)cc(C(F)(F)F)c2)[C@H]1c1ccc(CO)cc1`, the composite z-score is -0.569.

In turn, `COc1ccccc1CN1C(=O)c2ccccc2[C@@H](C(=O)NCCN2CCOCC2)[C@@H]1c1ccc(CO)cc1` yielded a composite z-score of 0.789.

Compound `NCCCCCCNC(=O)[C@H]1C[C@H]2C(=O)NCC(=O)N2[C@H]1c1cccc(OCCO)c1` came in with a composite z-score of 0.858.

Consider `COCCOC(=O)N1C(=O)[C@@]2(c3ccccc31)[C@H](C(=O)NC[C@H](O)c1ccccc1)[C@H]1C(=O)O[C@H](c3ccccc3)[C@H](c3ccccc3)N1[C@@H]2c1ccc(OCCO)cc1`, for which the composite z-score turned out to be 1.15.

With `CC(C)N1CC=CC23O[C@@H]4C=CCOC(=O)[C@@H]4[C@H]2C(=O)N(CCO)[C@@H]3C1=O` (stereo partly specified), the composite z-score was -0.586.

As to `COC(=O)[C@@]1(Cc2ccccc2)[C@H]2c3cc(C(=O)N4CCCC4)n(C)c3C[C@H]2CN1C(=O)c1ccccc1`, the composite z-score was 0.762.

Take `O=C1[C@]2(CO)C=C(Br)[C@@H](C[C@@H]2c2ccccc2)[C@@]12CO2`: the composite z-score is -0.769.

For the compound `CCCCC(O)C1C=CC2C(=O)N(C3CCCCC3)C(=O)C2N1Nc1ccc(OC)cc1` (stereo unspecified), the composite z-score came to 1.2.

As to `COc1ccc(C(O)C2C=CC3C(=O)N(c4ccccc4)C(=O)C3N2Nc2ccc([N+](=O)[O-])cc2)cc1OCc1ccccc1` (stereo unspecified), the composite z-score came out at 1.2.

Regarding `Cc1ccc(S[C@]2(C(=O)NCc3ccccc3)CC(=O)N(Cc3ccccc3)[C@@H]2c2ccc(CO)cc2)cc1`, the composite z-score stood at 0.0804.

In turn, `C=C(COC)/C(=C/C[C@H](OC(=O)c1ccncc1)c1cccc(OCCO)c1)c1cc(C(=O)OC)ccc1OC` displayed a composite z-score of 1.1.

As for `COC(=O)[C@@]1(Cc2ccccc2)[C@H]2c3cc(C(=O)N(C)C)n(Cc4cc(C)n(C)n4)c3C[C@H]2CN1C(=O)c1ccccc1`, the composite z-score was 1.13.

Take `COC(=O)[C@@]1(Cc2ccccc2N=[N+]=[N-])COC(c2ccc(OCCCO)cc2)=N1`: the composite z-score stood at 1.16.

As for `CN1CCC(CCCO)=CC1c1ccc(CN2CCCC2)cc1` (stereo unspecified), the composite z-score amounted to 1.06.

In turn, `CC(=CC1CCCCC1)[C@@H](NC(=O)c1ccc(C(F)(F)F)cc1)c1ccc(-c2ccccc2)cc1` registered a composite z-score of -0.753.
